# Sfp inh: blocks B. subtilis Sfp PPTase activity; Q9F4F7; Biochemical Sfp PPTase activity, qHTS; Potency, µM, for inactives: largest response in the series, negative = inhibition, usual class: inhibitors; hit rate 3.5% among 310,000; AID 1490;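 further: the enzyme is Sfp with the accession as filed and its product quenches rhodamine fluorescence; potency means the concentration at half of the fitted maximal effect; 0% = enzyme reaction without inhibitor and -100% = no enzyme wells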
#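 Buffer: 50 mM Hepes-Na pH 7.6, 10 mM MgCl2, 0.01% Nonidet P-40, 0.01% BSA. Enzyme 15 nM, pre-exposed to compound 15 min; substrates then added and fluorescence change tracked over 30 min.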
# Coupling enz: coupling enzyme interference in Giardia aldolase counter-screen | coupling enzyme system counterscreen, AmpLite Red fluorescence | activity change, negative = inhibition, % at 58.2 µM, hits read low | hit rate 0.67% among 290,000 | AID 2472; in the data active means activity change below about -30%
#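 Activity here indicates interference with the coupling reaction, not aldolase inhibition. Compounds at 57.5 uM final met coupling enzymes for 10 min at RT; substrate and AmpLite Red detection followed, with a 525/598 nm fluorescence read after 20 min.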
# ELG1 repair inh: ELG1-dependent DNA repair inhibition; HEK293T ELG1-luciferase reporter, luminescence, 16 h; DNA damage induced by 5-fluorouridine; Potency, µM (titrated, usually from 46.1 µM), inactives show top-dose activity change, negative = inhibition, hits mostly inhibitors; hit rate 2.3% among 330,000; further: potency means the concentration at half of the fitted maximal effect; nearly all actives have a fitted effect of over 55% in size
#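 Cells (2,000 per well) received 5-fluorouridine plus test compound or DMSO and were incubated 16 hr at 37 °C, 5% CO2. Luciferase activity was read by luminescence 30 min after ONE-Glo addition; signal suppression marked inhibition of damage-induced ELG1 function.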
# Giardia killer: kills Giardia lamblia; Giardia lamblia trophozoite viability; activity change, % at 7.66 µM, hits read low; hit rate 0.15% among 340,000; AID 540267; in the data active means activity change below about -80%; inconclusive means between about -30% and that limit;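 further: parasites exposed to compound for two days anaerobically before the ATP read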
#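 Killing of trophozoites was scored by loss of ATP luminescence after a 48 hrs anaerobic exposure to compounds at 37 deg C, using 100 cells per well.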
# Active calls of the source: *; ? = inconclusive; nt = not tested or not shown; ! = a repeat was not active. Sampled rows, rich in hits. Any-hit rate of the full collection: about 5.5%. Unless noted, the call rests on the fitted dose curve; in most records, active means well fitted curve in the direction sought with a large enough effect; inconclusive means small, poorly fitted or top-dose-only effect, or another doubt; inactive means no such curve, though single readings can be large; an effect the other way counts as inactive or inconclusive. Unless noted, on the % scale 0 is the no-effect control and ±100 the full control effect.
SMILES,Sfp inh,Coupling enz,ELG1 repair inh,Giardia killer
CN1CCN(C(c2ccc(C(F)(F)F)cc2)c2cc(Cl)c3cccnc3c2O)CC1 (stereo not given),44.7µM*,-5.3,?,nt
Cc1ccc(/C=N/NC(=O)Cn2nc(C)c([N+](=O)[O-])c2C)o1,44.7µM*,-0.1,22.7%,-2.3
Cn1c2c(c(=O)n(C)c1=O)[C@@]1(C(=O)Nc3ccccc31)C(C#N)=C(N)O2,-9.1%,-50.4*,13.1%,0.6
CC(C)C(c1nnnn1Cc1cccs1)N1CCN(C(=O)c2ccco2)CC1 (stereo not given),17.8µM*,-2.2,6.51µM*,-7.7
CN(C)c1ccc(/C=N/N(CCC(=O)NC(C)(C)C)C2=NS(=O)(=O)c3ccccc32)cc1,0.7%,0.4,?,5.5
O=C(CNCc1ccncc1)Nc1cc(S(=O)(=O)N2CCCCC2)ccc1Cl,44.7µM*,-0.4,-14.8%,7.9
COc1ccc(Nc2ccc3c(c2)=NC2(CCCCC2)[N+]=3[O-])cc1,-19.7%,-47.6*,?,1.1
COC(=O)c1ccc(CSc2nc(C(F)(F)F)c3c(c2C#N)CCC3)o1,56.2µM*,-2.2,-0.7%,-6.7
CCCC[C@]12Cc3cc(C#N)ccc3C(O1)c1c(cc(C)n(Cc3ccccc3)c1=O)O2,4.9%,-6.2,nt,nt
CCn1c(CSCc2ccc(F)cc2)nnc1SCC(=O)N1CCN(c2ccccc2)CC1,-0.2%,0.5,13µM*,22.6
Nc1cc(=O)[nH]c(SCC(=O)NC2CCCc3ccccc32)n1 (stereo not given),6.8%,2.1,-5.3%,11.0
Cc1ccc(-n2c3nc(=O)[nH]c(=O)c-3cc3cc([N+](=O)[O-])ccc32)cc1,-12.0%,-33.9*,?,-10.2
CCOC(=O)[C@H](CCc1ccccc1)N[C@@H](C)C(=O)N1C(=O)N(C)C[C@H]1C(=O)O,-3.6%,nt,nt,nt
Cc1cnc(CNc2cc(-c3cccc(NS(C)(=O)=O)c3)ncn2)cn1,-9.4%,0.0,nt,nt
Cc1sc2nc(-c3cccnc3)[nH]c(=O)c2c1-c1ccccc1,44.7µM*,1.9,0.8%,-21.1
COc1ccc(CCn2c(N)c(C#N)c3nc4ccccc4nc32)cc1OC,-1.6%,-20.6,23.1µM*,-0.7
CC1CCN(c2ccc(-c3cccc(NC(=O)C(F)(F)F)c3)nn2)CC1,15.6%,-0.1,?,-84.4*
COCC(C)OC(=O)c1c(N)n(-c2ccc(OC)c(OC)c2)c2nc3ccccc3nc12 (stereo not given),19.7%,-0.2,-8.8%,10.7
COCCN(C(=O)CSc1nnc(-c2ccccc2OC)o1)c1c(N)n(CC(C)C)c(=O)[nH]c1=O,nt,nt,16.7%,16.1
S=c1[nH]nc(-c2ccc(Br)cc2)n1-c1ccc2c(c1)OCCO2,39.8µM*,0.9,0.0%,-11.4
Cc1cc(O)c(C(C)C)cc1NC(=S)Nc1cc(C(C)C)c(O)cc1C,nt,nt,nt,19.1
Cn1c(=O)[nH]c(=O)c2c1nc(NCCN)n2CCOc1ccccc1,18.1%,2.4,-27.8%,0.8
Cc1c(C)c2c(c(C)c1O)CC[C@@](C)(CCC[C@@H](C)CCC[C@@H](C)CCCC(C)C)O2,16.7%,-1.9,nt,nt
Cc1ccc(OCCN2C(=O)S/C(=C\c3ccc(C)o3)C2=O)cc1,17.8µM*,-5.8,5.2%,9.3
CCN(CC)C[C@@H](O)CN1CCCCc2nc(C)c(C)cc21,8.8%,0.9,nt,nt
SMILES,Sfp inh,Coupling enz,ELG1 repair inh,Giardia killer
N#Cc1ccc(-c2csc(NNC(=O)c3ccccc3)n2)cc1,-10.1%,5.3,?,-4.6
CCOC(=O)c1cc(CC)sc1N1C(=O)CC(Sc2ccccc2C(=O)O)C1=O (stereo not given),3.55µM*,10.2,15.7%,-10.7
COc1ccc(NC(=O)CN(C)CC(=O)Nc2ccc3c(c2)CCC3)cc1,17.3%,1.6,-4.4%,-3.5
c1ccc(COc2ccc(CNCc3cccs3)cc2)cc1,56.2µM*,-0.2,12.4%,6.6
O=C(O)CCCC(=O)Nc1ccccc1SCCS(=O)(=O)c1ccc(Cl)cc1,56.2µM*,2.5,2.8%,3.1
CCOc1ccc2c(c1)C(C)=CC(C)(C)N2C(=O)Nc1ccccc1F,35.5µM*,-19.7,?,5.9
COc1ccc(NC(=S)NC(=O)c2cccnc2)cc1,-1.7%,0.9,0.7%,-7.5
CCOC(=O)c1ccc(N2CSC3=C(C#N)C(c4ccc(OC)cc4OC)CC(=O)N3C2)cc1 (stereo not given),20µM*,-4.8,7.5%,9.7
O=C(Cn1c(C(=O)OCCO)cc2ccccc21)c1ccccc1,22.2%,0.4,14.8%,-7.2
CCCc1cc(=O)[nH]c(=S)[nH]1,50.1µM*!,-4.5,10.9%,4.6
